TDP1 cell noCPT – qHTS for Inhibitors of human tyrosyl-DNA phosphodiesterase 1 (TDP1): qHTS in cells in absence of CPT | DT40 Tdp1-/- hTDP1 cells, no CPT, ATP luminescence, 48 h | Potency, µM (doses to about 46.2 µM), for inactives: at the top dose activity change, negative = growth inhibition, actives largely listed as inhibitors | 420,000 tested, 15% active | AID 686978, 2013; also: potency is read from the fitted curve at half-maximal effect; % is scaled to controls: 0 for no effect and ±100 for the full control effect; nearly all actives have a fitted effect of over 55% in size
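Growth kinetics read by CellTiter-Glo luminescence after ≥48 hr at 37 °C. Cells: DT40 Tdp1-/- stably carrying human TDP1, 400 per well, compound exposure in the absence of CPT (DMSO vehicle).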
D3 antag – D3 dopamine receptor (human) antagonism. P35462. D3R cells, DiscoveRx beta-arrestin luminescence, antagonist mode; stronger effect = lower value. max response, negative = inhibition, %. 360,000 tested, 2.5% active; in the data active = max response below about -50%; inconclusive = no clear call, values can overlap the other calls; also: % is scaled to controls: 0 for no effect and ±100 for the full control effect
Target sequence (P35462 whole entry, looked up): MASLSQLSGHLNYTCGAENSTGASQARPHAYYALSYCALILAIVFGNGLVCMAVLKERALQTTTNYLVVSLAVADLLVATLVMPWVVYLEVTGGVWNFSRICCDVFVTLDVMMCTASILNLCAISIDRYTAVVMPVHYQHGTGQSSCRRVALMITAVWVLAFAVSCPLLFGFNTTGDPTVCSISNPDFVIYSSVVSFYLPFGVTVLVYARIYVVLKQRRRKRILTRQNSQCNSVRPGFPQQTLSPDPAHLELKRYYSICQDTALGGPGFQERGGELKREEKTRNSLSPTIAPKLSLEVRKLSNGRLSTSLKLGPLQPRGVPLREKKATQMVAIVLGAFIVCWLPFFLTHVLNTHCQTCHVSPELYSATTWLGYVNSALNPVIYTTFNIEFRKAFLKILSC
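Cells plated overnight at 1500 cells/well, then exposed to library compounds with dopamine controls for 90 minutes at 37 degrees C. DiscoveRx reagent added for 30–60 minutes at room temperature; luminescence read, quantitative HTS format.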
DT40 TDP1 CPT – growth inhibition of DT40 Tdp1-/-;hTDP1 cells with camptothecin (screen for TDP1 inhibitors); chicken DT40 Tdp1-/-;hTDP1 cells + 20 nM CPT, ATP luminescence, 48 h; AID 686979; Potency, µM (doses to about 46.2 µM), for inactives: top-dose activity change, negative = growth inhibition, hits mostly inhibitors; 420,000 tested, 12% active; also: potency is read from the fitted curve at half-maximal effect; % is scaled to controls: 0 for no effect and ±100 for the full control effect; nearly all actives have a fitted effect of over 55% in size
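Chicken DT40 Tdp1-/- cells stably complemented with human TDP1 were seeded at 400 cells/well in medium containing 20 nM camptothecin, exposed to pin-transferred compounds, and grown at 37 °C for at least 48 hr. Viability was read as ATP luminescence.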
ClpP mod – qHTS Assay for Activators of ClpP. ATP-dependent Clp protease proteolytic subunit (Bacillus subtilis (strain 168)), P80244. purified B. subtilis ClpP, FRET peptide cleavage, 20 min. Potency, µM (top dose mostly 57.5 µM), inactives show top-dose activity change, negative = active. 340,000 tested, 1.9% active; active = well fitted falling curve with a large enough effect; inconclusive = small, poorly fitted or top-dose-only effect; inactive = no such curve, though single readings can be large or run the other way; also: potency is read from the fitted curve at half-maximal effect; the source files actives as falling curves though it sought activators and does not explain the sign; nearly all actives have a fitted effect of over 65% in size
Target sequence (P80244 whole entry, looked up): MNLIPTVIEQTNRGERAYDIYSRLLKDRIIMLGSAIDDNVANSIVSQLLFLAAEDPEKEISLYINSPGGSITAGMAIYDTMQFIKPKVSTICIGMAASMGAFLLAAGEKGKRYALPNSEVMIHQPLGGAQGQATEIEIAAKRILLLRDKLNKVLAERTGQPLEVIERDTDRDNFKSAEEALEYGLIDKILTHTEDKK
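ClpP 10 microg/mL final, pH 8 Tris/KCl buffer with BSA, glycerol, Tween-20; compound pinned in; FRET-FV substrate; RT 20 min; Ex320/Em430; ΔFRET vs ADEP 5.8 microM, DMSO, no enzyme.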
IL-1B inflam inh – inflammasome signaling inhibition, IL-1 beta readout; 360,000 tested, 4.7% active; activity change, % at 57.5 µM; THP-1 LPS/ATP IL-1B secretion, AlphaLISA, 16 h; stronger effect = lower value; in the data active = activity change below about -50%; inconclusive = mostly about -30% to -49%; also: % is scaled to controls: 0 for no effect and ±100 for the full control effect
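THP-1 cells pretreated 1 hr with compounds (up to 57.5 uM final), then stimulated with LPS (250 ng/mL final) plus ATP (1.25 mM final); secreted IL-1B measured by AlphaLISA after 16 hr, decreased signal indicating inhibition.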
D3 ag – agonists of human D3 dopamine receptor; AID 652048; max activation, %; D3R DiscoveRx beta-arrestin cells, luminescence, 90 min; 410,000 tested, 0.58% active; P35462; in the data active = max activation above about 30%; also: 0% is about no effect
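Agonist-mode cell screen: cells plated at 1500/well and incubated overnight at 37 °C, then exposed to library compounds for 90 min at 37 °C. Detection reagent was added for 30–60 min at room temperature, and luminescence was read.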
Starred values were filed as active, the others as inactive; [ ] = remark or other dose. In the library only some 21% were active in any assay of this set; here they are far more common. Unless noted, calls follow the shape of the dose curve; as a rule, active = well fitted inhibition curve with a large enough effect; inconclusive = small, poorly fitted or top-dose-only effect; inactive = flat fitted curve, though single readings scatter.

What do the screens show for `CC(C)[C@H](NC(=O)c1cccc(CN(Cc2ccccc2)C(=O)/C=C/c2ccccc2)c1)C(=O)O`?
TDP1 cell noCPT: -8%; D3 antag: 46; DT40 TDP1 CPT: 1%; IL-1B inflam inh: 13; D3 ag: -2

How did Cc1ccc(-n2ncc3c(NC4CCCC4)ncnc32)cc1 do in these assays?
TDP1 cell noCPT: inconclusive; DT40 TDP1 CPT: inconclusive; ClpP mod: 4%; D3 ag: 3

What do the screens show for `Cc1ccccc1C(=O)Nc1ccc2nc(N3CCCCC3)cc(C)c2c1`?
TDP1 cell noCPT: 21µM*; DT40 TDP1 CPT: inconclusive; ClpP mod: 4%; D3 ag: -11

How did CCOC(=O)N1CCC(=NNc2ccnc3cc(Cl)ccc23)CC1 do in these assays?
TDP1 cell noCPT: inconclusive; D3 antag: -12; DT40 TDP1 CPT: -19%; IL-1B inflam inh: 19; D3 ag: -9

What do the screens show for `CC1=C(C(=O)OC2CCCC2)C(c2ccc(Cl)cc2)CC(=O)N1` (configuration not stated)?
TDP1 cell noCPT: inconclusive; DT40 TDP1 CPT: inconclusive; ClpP mod: -1%; D3 ag: 4

How did O=C(Nc1ccccc1)Nc1ccc(Nc2ccccc2)cc1 do in these assays?
TDP1 cell noCPT: 7.3µM*; D3 antag: 2; DT40 TDP1 CPT: inconclusive; ClpP mod: -8%; IL-1B inflam inh: -20; D3 ag: -3

How did Cc1cc(N2CCC(C(=O)Nc3ccccc3Cl)CC2)n2nc(C)c(-c3ccc(Cl)cc3)c2n1 do in these assays?
TDP1 cell noCPT: -60%; DT40 TDP1 CPT: 7%; ClpP mod: -23%; D3 ag: 5

How did COc1ccc(C(=O)c2ccccc2Cl)cc1OC do in these assays?
TDP1 cell noCPT: -16%; D3 antag: 17; DT40 TDP1 CPT: 7%; IL-1B inflam inh: -15; D3 ag: 4

How did COc1ccc(/C=C\C(=O)Nc2ccccc2C(=O)O)cc1OC do in these assays?
TDP1 cell noCPT: 13µM*; DT40 TDP1 CPT: 13µM*

What do the screens show for `Cc1ccc2c(=O)n3c(nc2c1)C(CC(C)C)NC(=O)c1cccnc1-3` (configuration not stated)?
TDP1 cell noCPT: inconclusive; D3 antag: -11; DT40 TDP1 CPT: -4%; ClpP mod: -1%; IL-1B inflam inh: -12; D3 ag: -10

Results for CCn1c2ccccc2c2cc(NC(C)=O)ccc21 ?
TDP1 cell noCPT: 1%; D3 antag: -21; DT40 TDP1 CPT: 15%; ClpP mod: inconclusive; IL-1B inflam inh: 11; D3 ag: 2

Results for COc1ccc(C2=C(C)C(=O)N(Cc3ccc(C(=O)Nc4cc(C)ccc4C)cc3)S2(=O)=O)cc1 ?
TDP1 cell noCPT: 10µM*; DT40 TDP1 CPT: 18µM*; ClpP mod: 4%; D3 ag: -18

Results for O=C1c2ccccc2OC2(C=Cc3ccccc3O2)N1Cc1ccccc1 (configuration not stated) ?
TDP1 cell noCPT: 18µM*; D3 antag: 10; DT40 TDP1 CPT: 4.6µM*; ClpP mod: -4%; IL-1B inflam inh: 0; D3 ag: -13

Results for Cc1cc2c(c(C)c1CCO[C@@H]1O[C@H](CO)[C@@H](O)[C@H](O)[C@H]1O)C(=O)[C@@H](C)[C@@H]2O ?
TDP1 cell noCPT: 5.2µM*; D3 antag: -28; DT40 TDP1 CPT: 2.9µM*; ClpP mod: -2%; IL-1B inflam inh: -8; D3 ag: 14

What do the screens show for `Cc1cccc(N(Cc2ccccc2)C(=O)Cc2ccc(S(=O)(=O)N3CCOCC3)s2)c1`?
TDP1 cell noCPT: 23µM*; D3 antag: 6; DT40 TDP1 CPT: inconclusive; ClpP mod: -2%; IL-1B inflam inh: -4; D3 ag: -5

How did N#CC(C#N)=Cc1ccc(OCC(=O)N2CCOCC2)cc1 do in these assays?
TDP1 cell noCPT: inconclusive; D3 antag: -15; DT40 TDP1 CPT: 21µM*; IL-1B inflam inh: -53*; D3 ag: -6

Results for CCOC(=O)c1ccccc1NC(=O)CN(c1cc(C(F)(F)F)ccc1Cl)S(C)(=O)=O ?
TDP1 cell noCPT: inconclusive; DT40 TDP1 CPT: inconclusive; ClpP mod: -27%; D3 ag: 5

How did Cc1ccsc1C(=O)N1CCN(C(=O)c2ccco2)CC1 do in these assays?
TDP1 cell noCPT: 16%; D3 antag: -14; DT40 TDP1 CPT: 2%; ClpP mod: 1%; IL-1B inflam inh: -2; D3 ag: -4

What do the screens show for `CC(C)NC(=O)C1(C)CCN1CCC(=O)c1ccccc1` (configuration not stated)?
TDP1 cell noCPT: 13µM*; D3 antag: 17; DT40 TDP1 CPT: 13µM*; ClpP mod: -1%; IL-1B inflam inh: 8; D3 ag: 6

How did CC1NC(=O)c2cccnc2-n2c1nc1cc(F)c(F)cc1c2=O (configuration not stated) do in these assays?
TDP1 cell noCPT: 0%; D3 antag: 20; DT40 TDP1 CPT: 4%; ClpP mod: -1%; IL-1B inflam inh: 32; D3 ag: -1

Results for COc1cc(/C=C/C(=O)Nc2ccc(N3CCCCC3)c(S(=O)(=O)Nc3ccccc3Cl)c2)cc(OC)c1OC ?
TDP1 cell noCPT: 2.6µM*; D3 antag: -12; DT40 TDP1 CPT: inconclusive; ClpP mod: -2%; IL-1B inflam inh: 17; D3 ag: 1

Results for O=C(O)c1ccc(CSc2nc(-c3ccc(Cl)cc3)cc(C(F)(F)F)n2)cc1 ?
TDP1 cell noCPT: -4%; D3 antag: -16; DT40 TDP1 CPT: inconclusive; ClpP mod: -9%; IL-1B inflam inh: 22; D3 ag: 11

Results for O=S(=O)(c1cccc(Br)c1)N1CCN(c2ccnc3cc(Cl)ccc23)CC1 ?
TDP1 cell noCPT: 21µM*; D3 antag: -7; DT40 TDP1 CPT: inconclusive; ClpP mod: inconclusive; IL-1B inflam inh: inactive; D3 ag: 4

Results for COc1ccccc1CNC(=O)CSCc1nc(-c2ccc(OC)c(OC)c2)oc1C ?
TDP1 cell noCPT: 18µM*; DT40 TDP1 CPT: inconclusive; ClpP mod: inconclusive; D3 ag: 5

What do the screens show for `Fc1cccc(CSc2ccc3nnc(-c4cccnc4)n3n2)c1`?
TDP1 cell noCPT: 16µM*; D3 antag: 6; DT40 TDP1 CPT: inconclusive; ClpP mod: 7%; IL-1B inflam inh: 17; D3 ag: -4

Results for CC(=O)Oc1cccc(N2C(=O)C3CC=CCC3C2=O)c1 (configuration not stated) ?
TDP1 cell noCPT: -12%; D3 antag: 0; DT40 TDP1 CPT: -7%; ClpP mod: 1%; IL-1B inflam inh: -6; D3 ag: 7

What do the screens show for `COc1cccc(-c2nnn(CC(=O)N(CC(C)C)C3CCS(=O)(=O)C3)n2)c1` (configuration not stated)?
TDP1 cell noCPT: -21%; D3 antag: 11; DT40 TDP1 CPT: 11%; ClpP mod: 1%; IL-1B inflam inh: 1; D3 ag: 2

What do the screens show for `COc1ccc(/C=N/NC(=O)c2ccc(Cl)cc2)cc1Cn1cc(Cl)cn1`?
TDP1 cell noCPT: inconclusive; D3 antag: 15; DT40 TDP1 CPT: -17%; IL-1B inflam inh: -5; D3 ag: -14
